# Records with an inconclusive call do not appear. Where a call stands in place of a potency, no number is given. Active and inactive are the calls of the source. Unless noted, calls come from the whole dose curve; as a rule, active = well fitted curve in the direction sought with a large enough effect in the repeat runs; inconclusive = weak or mixed curves; inactive = no such curve, though single readings can be large; an effect the other way counts as inactive or inconclusive.
# Key:
# [1] = qHTS assay to identify small molecule antagonists of the retinoid acid receptor (RAR) signaling pathway - cell viability counter screen (AID 1159551); note: nearly all actives have a fitted effect of over 35% in size
# Outline: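 Following overnight attachment, C3RL4 reporter cells received DMSO-dissolved compounds and then retinol (1 uM final). Six hours later at 37 C, ATP content was measured by CellTiter-Glo luminescence.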
# [2] = qHTS assay to identify small molecule agonists of the retinoic acid receptor (RAR) signaling pathway (AID 1159553)
# Outline: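 Cell line C3RL4, RARE luciferase reporter. Treatment: compounds in DMSO, 6 hr, 37 C, 5% CO2, after overnight plating. Detection: luminescence, 30 min RT after reagent.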
# [3] = qHTS assay to identify small molecule antagonists of the estrogen related receptor (ERR) signaling pathway from Tox21 library - cell viability counter screen (AID 1224834); note: nearly all actives have a fitted effect of over 30% in size; note: potency is the fitted concentration of half-maximal effect
# Outline: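 Viability readout (CellTiter-Fluor fluorescence, 30 min at 37 C) multiplexed with the ERR assay; cells treated 17.5 h at 37 C with compounds delivered in DMSO.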
# [4] = qHTS assay to identify small molecule agonists of the constitutive androstane receptor (CAR) signaling pathway - cell viability counter screen (AID 1224836); note: nearly all actives have a fitted effect of over 45% in size; note: potency is the fitted concentration of half-maximal effect
# Outline: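 Cell viability multiplexed with the CAR agonist screen: CellTiter-Fluor fluorescence after 23 hr at 37 C. HepG2-CYP2B6-hCAR cells got compounds at 15 concentrations with PK11195 at 0.75 uM final.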
# [5] = qHTS assay to identify small molecule antagonists of the constitutive androstane receptor (CAR) signaling pathway - cell viability counter screen (AID 1224837); note: series mostly up to about 92 µM; nearly all actives have a fitted effect of over 45% in size
# Outline: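 Fluorescence from CellTiter-Fluor served as the viability signal. Human hepatoma HepG2 cells stably bearing hCAR and CYP2B6-2.2kb received compound plus CITCO (50 nM final) for 23 hr.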
# [6] = target: Nuclear receptor subfamily 1 group I member 3 (Homo sapiens) (UniProt Q14994); assay: qHTS assay to identify small molecule antagonists of the constitutive androstane receptor (CAR) signaling pathway (AID 1224838);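 note: HepG2 cells stably expressing hCAR with CYP2B6 luciferase reporter stimulated by CITCO; nearly all actives have a fitted effect of over 40% in size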; note: potency is the fitted concentration of half-maximal effect
# Nuclear receptor subfamily 1 group I member 3 (Homo sapiens), sequence (Q14994 whole entry, looked up): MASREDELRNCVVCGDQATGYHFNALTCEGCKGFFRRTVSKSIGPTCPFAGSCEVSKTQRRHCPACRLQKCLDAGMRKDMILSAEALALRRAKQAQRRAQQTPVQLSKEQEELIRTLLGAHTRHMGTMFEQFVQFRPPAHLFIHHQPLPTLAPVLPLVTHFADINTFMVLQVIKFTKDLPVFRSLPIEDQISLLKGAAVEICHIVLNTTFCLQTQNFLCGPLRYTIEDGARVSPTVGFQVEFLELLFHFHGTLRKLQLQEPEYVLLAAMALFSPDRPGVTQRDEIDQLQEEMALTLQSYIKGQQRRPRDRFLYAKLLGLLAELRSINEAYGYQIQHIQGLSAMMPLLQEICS
# Outline: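 Quantitative HTS in double-stable HepG2-CYP2B6-hCAR cells. After 4 h plating, cells get compound (15 concentrations) and CITCO at 50 nM final, incubate 24 h at 37 C, then ONE-Glo luminescence is read.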
# [7] = target: Nuclear receptor subfamily 1 group I member 3 (Homo sapiens) (UniProt Q14994); assay: qHTS assay to identify small molecule agonists of the constitutive androstane receptor (CAR) signaling pathway (AID 1224839); note: nearly all actives have a fitted effect of over 15% in size; note: potency is the fitted concentration of half-maximal effect
# Outline: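 Luminescent ONE-Glo read-out after 24 hr, 37 C exposure of double-stable HepG2-CYP2B6-hCAR reporter cells to a 15-point compound series, in the presence of 0.75 uM PK11195 (final).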
# [8] = qHTS assay to identify small molecule antagonists of the estrogen related receptor signaling pathway with the pleiotropic PPARgamma coactivator (PGC) from Tox21 10K library - cell viability counter screen (AID 1224840; active = well fitted cell-killing curve with a large enough effect in the repeat runs, not every such curve was filed as active; note: nearly all actives have a fitted effect of over 40% in size; note: potency is the fitted concentration of half-maximal effect)
# Outline: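 Compounds in DMSO, alongside positive and negative controls, were pinned onto PGC/ERR cells (2,000 per well). Exposure lasted 17.5 hours at 37 C, followed by a 30-minute CellTiter-Fluor incubation and fluorescence reading.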
# [9] = qHTS assay to identify small molecule antagonists of the estrogen related receptor signaling pathway with the pleiotropic PPARgamma coactivator (PGC) from Tox21 10K library (AID 1224841; call rule not given here; note: actives are mostly falling curves and most rising ones were filed inactive; nearly all actives have a fitted effect of over 50% in size; note: potency is the fitted concentration of half-maximal effect)
# Outline: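 Compound exposure ran 18 hours at 37 C in PGC/ERR cells (2,000/well) that had first rested 6 hours in a 37 C/5% CO2 incubator. Luciferase activity was then detected with One-Glo after a 30-minute room-temperature step.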
# [10] = qHTS assay to identify small molecule agonists of the estrogen related receptor signaling pathway with the pleiotropic PPARgamma coactivator (PGC) from Tox21 10K library (AID 1224842); note: nearly all actives have a fitted effect of over 15% in size
# Outline: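 PGC/ERR reporter cells (NTP line) were seeded 2,000 per well, rested 6 h at 37 C/5% CO2, then pin-dosed with compounds in DMSO for 18 h at 37 C; luciferase read by One-Glo luminescence after 30 min at room temperature.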
# [11] = target: Luciferin 4-monooxygenase (Photinus pyralis) (UniProt P08659); assay: qHTS assay to identify small molecule inhibitors of firefly luciferase (AID 1224835); note: nearly all actives have a fitted effect of over 25% in size; note: potency is the fitted concentration of half-maximal effect
# Luciferin 4-monooxygenase (Photinus pyralis), sequence (P08659 whole entry, looked up): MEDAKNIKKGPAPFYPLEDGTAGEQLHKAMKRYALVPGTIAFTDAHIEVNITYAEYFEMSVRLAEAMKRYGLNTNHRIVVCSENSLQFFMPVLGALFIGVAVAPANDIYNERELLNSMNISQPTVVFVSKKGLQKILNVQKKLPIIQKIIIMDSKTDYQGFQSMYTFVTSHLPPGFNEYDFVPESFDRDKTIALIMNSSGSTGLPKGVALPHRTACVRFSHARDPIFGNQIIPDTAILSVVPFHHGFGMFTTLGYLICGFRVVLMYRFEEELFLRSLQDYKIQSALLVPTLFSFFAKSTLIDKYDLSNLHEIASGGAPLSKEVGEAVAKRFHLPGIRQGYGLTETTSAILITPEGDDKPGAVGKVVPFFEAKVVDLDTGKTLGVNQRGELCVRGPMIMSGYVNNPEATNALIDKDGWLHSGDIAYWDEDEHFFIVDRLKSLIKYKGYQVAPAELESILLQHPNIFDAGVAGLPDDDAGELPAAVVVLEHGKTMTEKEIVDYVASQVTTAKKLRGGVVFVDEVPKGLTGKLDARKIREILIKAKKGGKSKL
# Outline: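 Quantitative HTS format; KM concentrations of both substrates. Purified P. pyralis FLuc activity quantified from luminescence images.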
# [12] = qHTS assay to identify small molecule antagonists of the estrogen related receptor (ERR) signaling pathway - cell viability counter screen (AID 1224818);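 note: series mostly up to about 46 µM; viability measured after 17.5 h of compound exposure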
# Outline: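 Here, ERR cells are plated at 2,000 cells per well, allowed 6 h to attach, and treated with compounds in DMSO for 17.5 h at 37 C. CellTiter-Fluor is then added and fluorescence read after 30 min.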
# [13] = qHTS assay to identify small molecule antagonists of the estrogen related receptor (ERR) signaling pathway (AID 1224819;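 note: luminescence from an ERR-driven luciferase reporter measured with One-Glo reagent; series mostly up to about 46 µM; nearly all actives have a fitted effect of over 50% in size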)
# Outline: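 LOPAC library screened for antagonism as reduced One-Glo luminescence in ERR reporter cells (2,000/well). Compounds were added after 6 h pre-incubation and left 18 h at 37C; reading followed a 30 min room-temperature reagent step.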
# [14] = qHTS assay to identify small molecule agonists of the estrogen related receptor (ERR) signaling pathway (AID 1224820)
# Outline: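 ERR reporter cell line (from NTP), 2,000 cells/well, incubated 6 h before compound addition, then 18 h at 37 C. Luminescence measured 30 min after One-Glo reagent at room temperature.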
# [15] = test system: estrogen-related receptor alpha (ERRalpha) with PGC-1alpha coactivator, human; assay: qHTS assay to identify small molecule antagonists of the estrogen related receptor signaling pathway with the pleiotropic PPARgamma coactivator (PGC) (AID 1224821; calls by dose curve; note: nearly all actives have a fitted effect of over 50% in size; note: potency is the fitted concentration of half-maximal effect)
# Outline: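 PGC/ERR reporter cell line, plated 6 h before compound addition, then exposed 18 h at 37 °C. Luciferase activity read by luminescence 30 min after One-Glo addition; decrease indicates antagonism.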
# [16] = qHTS assay to identify small molecule antagonists of the estrogen related receptor signaling pathway with the pleiotropic PPARgamma coactivator (PGC) cell viability counter screen (AID 1224822; note: potency is the fitted concentration of half-maximal effect;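 note: viability read after 17.5 h compound exposure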)
# Outline: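 qHTS format, DMSO compound stocks pin-transferred onto PGC/ERR cells 6 h after plating; 17.5 h exposure at 37 C, then CellTiter-Fluor fluorescence.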
# [17] = qHTS assay to identify small molecule agonists of the estrogen related receptor signaling pathway with the pleiotropic PPARgamma coactivator (PGC) (AID 1224823)
# Outline: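 PGC/ERR reporter cells seeded 6 h, then exposed to compounds (23 nL in DMSO) for 18 h at 37 C. One-Glo luciferase luminescence read after 30 min at room temperature.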
# [18] = qHTS assay to identify small molecule antagonists of the retinoic acid receptor (RAR) signaling pathway (AID 1159552; note: nearly all actives have a fitted effect of over 50% in size)
# Outline: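 Luminescent RARE reporter read-out in C3RL4 cells: 6 hr co-treatment at 37 C of test compounds with retinol at 1 uM final. Cells plated overnight beforehand; luciferase reagent incubated 30 min at room temperature before reading.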
structure (smiles),measurement,setting,value
CNP(=O)(OC)Oc1ccc(C(C)(C)C)cc1Cl (stereo unspecified),Potency,[1],inactive
same,Potency,[2],inactive
same,Potency,[3],inactive
same,Potency,[4],inactive
same,Potency,[5],inactive
same,Potency,[6],inactive
same,Potency,[7],48.6 µM (active)
same,Potency,[8],inactive
same,Potency,[9],inactive
same,Potency,[10],inactive
O=C(OC1CCCCC1)c1ccccc1C(=O)OC1CCCCC1,Potency,[1],inactive
same,Potency,[11],inactive
same,Potency,[4],inactive
same,Potency,[5],inactive
same,Potency,[6],inactive
same,Potency,[8],inactive
COCC(C)N(C(=O)CCl)c1c(C)csc1C (stereo unspecified),Potency,[1],inactive
same,Potency,[3],inactive
same,Potency,[11],inactive
same,Potency,[4],inactive
same,Potency,[5],inactive
same,Potency,[8],inactive
same,Potency,[9],21.7 µM (active)
same,Potency,[10],inactive
O=C=Nc1ccc(Cl)cc1,Potency,[1],inactive
same,Potency,[3],inactive
same,Potency,[11],5.64 µM (active)
same,Potency,[4],inactive
same,Potency,[5],inactive
same,Potency,[6],inactive
same,Potency,[7],6.86 µM (active)
same,Potency,[8],inactive
COCCOCCO,Potency,[1],inactive
same,Potency,[2],inactive
same,outcome,[12],inactive
same,outcome,[13],inactive
same,outcome,[14],inactive
same,Potency,[15],inactive
same,Potency,[16],inactive
same,outcome,[17],inactive
same,Potency,[3],inactive
same,Potency,[11],inactive
same,Potency,[4],inactive
same,Potency,[5],inactive
same,Potency,[6],inactive
same,Potency,[7],inactive
same,Potency,[8],inactive
same,Potency,[9],inactive
same,Potency,[10],inactive
O=C(Nc1ccccc1)Nc1ccnc(Cl)c1,Potency,[1],inactive
same,Potency,[18],inactive
same,Potency,[3],43.3 µM (active)
same,Potency,[11],15.9 µM (active)
same,Potency,[4],48.6 µM (active)
same,Potency,[8],61.1 µM (active)
same,Potency,[10],inactive
O=C1C(Cl)C(CCl)CN1c1cccc(C(F)(F)F)c1 (stereo unspecified),Potency,[1],inactive
same,Potency,[3],inactive
same,Potency,[11],inactive
same,Potency,[4],inactive
same,Potency,[6],inactive
same,Potency,[8],inactive
same,Potency,[10],inactive
Cc1ccccc1C(=O)Nc1cccc(OC(C)C)c1,Potency,[1],inactive
same,Potency,[3],inactive
same,Potency,[4],inactive
same,Potency,[5],inactive
same,Potency,[6],inactive
same,Potency,[8],inactive
OC(c1ccc(Cl)cc1)(c1ccc(Cl)cc1)c1cccnc1,Potency,[1],inactive
same,Potency,[2],inactive
same,Potency,[11],inactive
same,Potency,[4],inactive
same,Potency,[5],inactive
same,Potency,[6],inactive
same,Potency,[9],61.1 µM (active)
same,Potency,[10],inactive
CCC(C)(NC(=O)c1cc(Cl)c(C)c(Cl)c1)C(=O)CCl (stereo unspecified),Potency,[3],24.5 µM (active)
same,Potency,[11],inactive
same,Potency,[4],61.5 µM (active)
same,Potency,[6],48.9 µM (active)
same,Potency,[7],inactive
same,Potency,[8],24.5 µM (active)
same,Potency,[9],3.88 µM (active)
same,Potency,[10],inactive
NCCCNCCCN,Potency,[1],inactive
same,Potency,[3],inactive
same,Potency,[4],inactive
same,Potency,[5],inactive
same,Potency,[6],inactive
same,Potency,[8],inactive
C[C@]12CC[C@H]3[C@@H](CCC4=CC(=O)CC[C@@H]43)[C@@H]1CC[C@@H]2OC(=O)CCC1CCCCC1,Potency,[1],inactive
same,Potency,[2],inactive
same,Potency,[3],inactive
same,Potency,[11],inactive
same,Potency,[4],inactive
same,Potency,[5],inactive
same,Potency,[6],inactive
same,Potency,[7],inactive
same,Potency,[8],inactive
COc1nn(CSP(=S)(OC)OC)c(=O)s1,Potency,[1],inactive
same,outcome,[12],inactive
same,Potency,[16],inactive
same,Potency,[11],35.6 µM (active)
same,Potency,[4],inactive
same,Potency,[6],inactive
same,Potency,[7],54.5 µM (active)
OCCCBr,Potency,[1],inactive
same,Potency,[2],inactive
same,outcome,[12],inactive
same,outcome,[13],inactive
same,outcome,[14],inactive
same,Potency,[15],inactive
same,Potency,[16],inactive
same,outcome,[17],inactive
same,Potency,[3],inactive
same,Potency,[4],inactive
same,Potency,[5],inactive
same,Potency,[6],inactive
same,Potency,[7],inactive
same,Potency,[8],inactive
same,Potency,[10],inactive
COC(=O)C(C)N(C(=O)Cc1ccccc1)c1c(C)cccc1C (stereo unspecified),Potency,[1],inactive
same,Potency,[18],inactive
same,Potency,[11],inactive
same,Potency,[4],inactive
same,Potency,[5],inactive
same,Potency,[6],inactive
same,Potency,[7],9.69 µM (active)
same,Potency,[8],inactive
O=C1NCN(c2ccccc2)C12CCN(CCCOc1ccc(F)cc1)CC2,Potency,[1],inactive
same,Potency,[11],inactive
same,Potency,[4],6.68 µM (active)
same,Potency,[6],9.44 µM (active)
same,Potency,[8],inactive
same,Potency,[9],inactive
same,Potency,[10],inactive
CCOP(=O)(OCC)O/C(=C/Cl)c1ccc(Cl)cc1Cl,Potency,[1],inactive
same,Potency,[2],inactive
same,Potency,[11],inactive
same,Potency,[6],inactive
same,Potency,[9],2.73 µM (active)
same,Potency,[10],inactive
CCCC(Cn1cncn1)c1ccc(Cl)cc1Cl (stereo unspecified),Potency,[1],inactive
same,Potency,[3],54.5 µM (active)
same,Potency,[11],inactive
same,Potency,[4],inactive
same,Potency,[6],inactive
same,Potency,[7],61.1 µM (active)
same,Potency,[9],30.6 µM (active)
same,Potency,[10],inactive
CC(C)N(C(=O)COc1nnc(C(F)(F)F)s1)c1ccc(F)cc1,Potency,[1],inactive
same,Potency,[3],inactive
same,Potency,[11],inactive
same,Potency,[4],inactive
same,Potency,[5],inactive
same,Potency,[6],inactive
same,Potency,[8],inactive
same,Potency,[9],38.6 µM (active)
same,Potency,[10],inactive
O=C(NCc1cccnc1)Nc1ccc([N+](=O)[O-])cc1,Potency,[1],inactive
same,Potency,[2],inactive
same,Potency,[11],inactive
same,Potency,[4],inactive
same,Potency,[6],inactive
COP(=S)(Oc1cc(Cl)c(Br)cc1Cl)c1ccccc1 (stereo unspecified),Potency,[1],inactive
same,Potency,[2],inactive
same,Potency,[3],inactive
same,Potency,[11],inactive
same,Potency,[4],inactive
same,Potency,[5],inactive
same,Potency,[6],inactive
same,Potency,[8],inactive
same,Potency,[9],54.5 µM (active)
same,Potency,[10],inactive
CCOP(=S)(OCC)SCSCC,Potency,[1],inactive
same,Potency,[3],inactive
same,Potency,[11],inactive
same,Potency,[4],inactive
same,Potency,[8],inactive
NC(=O)CI,Potency,[1],inactive
same,Potency,[2],inactive
same,outcome,[12],inactive
same,outcome,[13],inactive
same,outcome,[14],inactive
same,Potency,[15],11.9 µM (active)
same,Potency,[16],12.3 µM (active)
same,outcome,[17],inactive
same,Potency,[3],inactive
same,Potency,[11],80.4 µM (active)
same,Potency,[4],inactive
same,Potency,[5],inactive
same,Potency,[7],inactive
same,Potency,[8],inactive
same,Potency,[9],inactive
same,Potency,[10],inactive

# From PubChem BioAssay (Tox21)
